Where “and” joins values, the source holds several entries; their conditions need not be identical. Identical values can stand only once. Results filed as inconclusive are left out. Calls of active or inactive are those of the source. The call rests on the fitted dose curve; in most records, active means well fitted curve in the direction sought with a large enough effect; inconclusive means small, poorly fitted or top-dose-only effect, or another doubt; inactive means no such curve, though single readings can be large; an effect the other way counts as inactive or inconclusive.
Key:
[1] = Viability qHTS for spleen associated tyrosine kinase inhibitor (SYKi) naive MV4-11 cells (AID 1963823); further: nearly all actives have a fitted effect of over 40% in size
Procedure, shortened: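 Luminescence from CellTiter-Glo, developed 10 min at room temperature, gave viability of MV4-11 cells never exposed to SYK inhibitor. Cells (500/well) had been incubated with compounds for 72 hr under standard culture conditions.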

[2] = Viability qHTS for spleen associated tyrosine kinase inhibitor (SYKi) drug resistant MV4-11 cells (AID 1963824); further: nearly all actives have a fitted effect of over 35% in size
Procedure, shortened: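 SYK-inhibitor-resistant MV4-11 AML cells were seeded at 500 per well onto compound and cultured 72 hours (37 °C, 5% CO2). CellTiter-Glo was then added, and after 10 min at room temperature, luminescence gave viability.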

[3] = Cellular viability qHTS for adrenocortical cancer (ACC) cell line SW-13 (AID 1963989); settings: SW-13 ACC cells viability, CellTiter-Glo, 48 h; activity (max response): stronger effect = lower value; further: nearly all actives have a fitted effect of over 65% in size;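 on activity (max response): cells grown in serum-free medium with ITS supplement; on the % scale 0 is the no-effect control and ±100 the full control effect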
Procedure, shortened: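 48 h treatment, SW-13 in ITS/DMEM serum-free; doses up to 46 uM; readout CellTiter-Glo luminescence; curve fit four-parameter logistic.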

[4] = Cellular viability qHTS for adrenocortical cancer (ACC) cell line NCI-H295R (AID 1963990); further: nearly all actives have a fitted effect of over 60% in size
Procedure, shortened: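 Compound titrations (up to 46 uM final) are applied to NCI-H295R cultures for 48 h at 37C. Viable cell number is estimated by CellTiter-Glo signal, normalised to DMSO and doxorubicin controls.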
Potency means the concentration at half of the fitted maximal effect.

CC(=O)N[C@@H](CC(C)C)C(=O)O
inactive: Potency [1] | Potency [2] | activity (max response) [3] 7.87% | Potency [4]

C=CC(=O)N1CCC[C@H](n2c(=O)n(-c3ccc(Oc4ccccc4)cc3)c3c(N)ncnc32)C1
active: Potency [1] 1.05 µM | Potency [2] 1.66 µM | Potency [3] 3.98 µM | Potency [4] 8.91 µM

CN1C(C)(C)CCCC1(C)C
inactive: Potency [1] | Potency [2] | activity (max response) [3] -4.6% | Potency [4]

COc1cc(Cc2cnc(N)nc2N)cc(OC)c1OC
inactive: Potency [1] | Potency [2] | activity (max response) [3] -3.43% | Potency [4]

COc1ccccc1N1CCN(CC(O)COc2cc(OC)c(OC)c(OC)c2)CC1 (stereo unspecified)
inactive: Potency [1] | Potency [2] | activity (max response) [3] 13.2% | Potency [4]

C[C@]12CCC3=C4CCC(=O)C=C4CC[C@H]3[C@@H]1CC[C@@]2(O)CC#N
inactive: Potency [1] | Potency [2] | activity (max response) [3] 0.0754% | Potency [4]

COC(=O)C1=C(C)NC(C)=C(C(=O)OCC(C)C)C1c1ccccc1[N+](=O)[O-] (stereo unspecified)
active: Potency [1] 10.6 µM | Potency [2] 10.6 µM | Potency [4] 16.4 µM

CCCCCCCCCCCC[N+](C)(C)Cc1ccccc1
active: Potency [1] 6.68 µM | Potency [2] 9.44 µM | Potency [4] 29.1 µM

O=C(O)C1CCC1
inactive: Potency [1] | Potency [2] | activity (max response) [3] 11.6% | Potency [4]

COc1cc(OC)cc(N(CCNC(C)C)c2ccc3ncc(-c4cnn(C)c4)nc3c2)c1
active: Potency [1] 5.25 µM | Potency [2] 4.11 µM | Potency [4] 22.4 µM

O=C(Nc1ccc2[nH]nc(-c3ccncc3)c2c1)[C@@H]1CCN(CC(=O)N2CCN(c3ccc(-c4ncccn4)cc3)CC2)C1
inactive: Potency [4]
active: Potency [1] 25.9 nM and 525 nM | Potency [2] 23.1 nM and 468 nM | Potency [3] 4.47 µM
